Screening data from PubChem.
Most compounds without a hit are left out; they make up all but 0.98% or so of the library.
cardiac RTF act – cardiac RTF calcium sensitivity activators, primary screen, biochemical, IANBD-TnC fluorescence, EC20 calcium; Troponin I, cardiac muscle (Homo sapiens) + Troponin T, cardiac muscle (Homo sapiens) + …; activation, % at 7.2 µM; 340,000 tested, 0.24% active; IANBD-labeled TnC RTF fluorescence at EC20 calcium; 0% EC20 calcium, 100% full calcium; AID 493008, 2010;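 active = activation above the mean over all tested compounds plus 3 SD, cut at about 30% in these data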;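 note: rise in fluorescence read as greater calcium sensitivity of cardiac thin filaments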
LANA-H2A inh – blockers of LANA interaction with H2A/H2B – biochemical, FP readout, HTS, primary screen | Protein LANA1 (Human herpesvirus 8 type P (isolate GK18)), Q9QR71 | cell-free LANA-H2A/H2B peptide, fluorescence polarization | inhibition, % (concentration not given with the values) | 320,000 tested, 0.6% active; in the data active = inhibition mostly above about 10%, no sharp cut-off; inactive = mostly below about 6.7%
Target sequence (Q9QR71 whole entry, looked up): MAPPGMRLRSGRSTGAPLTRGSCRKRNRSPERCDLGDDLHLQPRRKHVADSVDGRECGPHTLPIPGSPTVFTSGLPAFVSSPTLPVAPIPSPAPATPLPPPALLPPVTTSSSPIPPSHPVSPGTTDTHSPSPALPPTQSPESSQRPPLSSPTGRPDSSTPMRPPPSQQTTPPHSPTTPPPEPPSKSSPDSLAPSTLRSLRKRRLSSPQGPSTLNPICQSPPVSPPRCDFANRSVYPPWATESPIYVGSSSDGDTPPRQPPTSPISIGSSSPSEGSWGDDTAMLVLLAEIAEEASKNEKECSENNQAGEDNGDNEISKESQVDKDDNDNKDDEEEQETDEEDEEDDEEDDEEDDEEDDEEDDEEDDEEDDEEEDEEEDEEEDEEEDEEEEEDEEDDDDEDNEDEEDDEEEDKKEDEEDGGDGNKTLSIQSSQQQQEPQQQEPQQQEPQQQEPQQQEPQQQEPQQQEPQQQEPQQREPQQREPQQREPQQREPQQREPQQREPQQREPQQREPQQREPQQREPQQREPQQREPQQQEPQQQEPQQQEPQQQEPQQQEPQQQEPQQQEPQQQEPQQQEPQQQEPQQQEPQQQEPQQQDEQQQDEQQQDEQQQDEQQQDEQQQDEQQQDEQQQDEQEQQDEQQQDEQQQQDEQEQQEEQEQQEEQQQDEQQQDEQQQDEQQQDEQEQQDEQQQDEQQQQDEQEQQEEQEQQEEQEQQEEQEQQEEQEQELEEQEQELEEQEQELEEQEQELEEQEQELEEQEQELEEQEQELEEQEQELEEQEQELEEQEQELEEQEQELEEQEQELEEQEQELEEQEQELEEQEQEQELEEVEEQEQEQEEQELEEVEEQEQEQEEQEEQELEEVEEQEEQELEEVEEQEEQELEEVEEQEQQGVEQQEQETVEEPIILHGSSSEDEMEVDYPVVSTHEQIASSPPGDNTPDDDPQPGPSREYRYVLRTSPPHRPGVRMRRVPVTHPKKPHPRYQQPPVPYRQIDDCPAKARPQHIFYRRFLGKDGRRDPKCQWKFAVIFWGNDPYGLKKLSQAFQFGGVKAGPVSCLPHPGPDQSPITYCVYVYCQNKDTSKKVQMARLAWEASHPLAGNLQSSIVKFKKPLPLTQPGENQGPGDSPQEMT
Keap1-Nrf2 PPI – Keap1-Nrf2 protein-protein interaction inhibitors, primary screen, biochemical, fluorescence polarization, single point. Kelch-like ECH-associated protein 1 (Homo sapiens), Q14145. Keap1 Kelch-Nrf2 peptide fluorescence polarization, 1536-well. inhibition, % at 9.4 µM. 340,000 tested, 0.15% active. AID 504523, 2011; in the data active = inhibition above about 12%;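 note: human Keap1 Kelch domain with fluorescein labeled Nrf2 9mer peptide probe; 0% = neutral control wells and 100% = peptide positive control; higher means more block of Keap1 binding to Nrf2 peptide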
RTF Ca sens inh – cardiac RTF calcium sensitivity inhibitors, primary screen, biochemical, IANBD-TnC fluorescence, EC70 calcium. AID 493244, 2011. IANBD-labeled cardiac RTF, Ca2+ fluorescence. 340,000 tested, 0.12% active. inhibition, % at 7.15 µM;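 active = inhibition above the mean inhibition of all tested compounds plus 3 SD, cut at about 17% in these data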;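 note: assay run at fixed EC70 calcium of 1.6 mM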
C-LANA FP – inhibitors of KSHV C-LANA binding to DNA, primary screen, biochemical, fluorescence polarization, FAM-LBS DNA, MBP-C-LANA, single point | Kaposi's sarcoma herpesvirus LANA C-terminal domain (residues 932-1162) DNA binding | inhibition, % at 9 µM | 340,000 tested, 0.078% active | AID 504423, 2011;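 active = highest replicate inhibition at or above 60% at 9 µM, even if other replicates fall short; inactive = all replicates below 60% inhibition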;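 note: 0% = neutral control wells and 100% = 4 µM acridine orange control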
Keap1 Kelch bind – Keap1 Kelch domain binders by thermal stabilisation, dose response, biophysical, thermal shift, RT-PCR instrument, cherry-pick | shares compounds with Keap1-Nrf2 PPI | delta Tm; stronger effect = higher value | max delta Tm, degrees C | 400 tested, 8% active | AID 651823, 2012; in the data active = max delta Tm above about 0.48 degrees C
Dye-only ctr – Sypro Orange dye melt without protein, dose response, artefact control for Keap1-Nrf2 interaction inhibitor project, biochemical, thermal shift counterscreen, cherry-pick. shares compounds with Keap1-Nrf2 PPI. 140 tested, under 10 active. delta Tm, degrees C (no concentration beside the values). Sypro Orange dye-only thermal melt, no protein, delta Tm; top dose 26 µM;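 active = at highest dose tested, delta Tm positive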
An asterisk follows results filed as active; i = inactive; · = no result given.

SMILES	cardiac RTF act	LANA-H2A inh	Keap1-Nrf2 PPI	RTF Ca sens inh	C-LANA FP	Keap1 Kelch bind	others
CCC(Sc1nc(C)cc(=O)[nH]1)C(=O)Nc1nnc(C)s1 (stereo not given)	-4	1	1	3	14	·
CCCCC1OC23CCCCC2C(C#N)(C(=N)O3)C1(C#N)C#N (stereo not given)	23	-4	20*	-38	42	-0.15
CC[C@]12c3[nH]c4ccccc4c3CCN1C(=O)C(CC(=O)NCc1ccco1)C[C@@H]2C(=O)N1CCN(C(=O)C2CC2)CC1 (stereo not given in full)	-5	-59	-3	2	-1	·
COc1cc(C(=O)Nc2nnc(Cc3ccccc3)s2)cc(OC)c1OC	-7	-2	-2	-4	-3	·
CCC(NC(=O)CCl)c1ccc(C)cc1 (stereo not given)	-5	-2	4	-10	0	·
O=C(CCN1C(=O)/C(=C/c2ccco2)SC1=S)Nc1ccc(O)cc1C(=O)O	0	2	13*	-7	63*	0.29
CCCC(=O)Nc1ccc(NC(=O)c2ccccc2OC)cn1	6	-1	-3	-9	0	·
COC(=O)c1c(C)oc(C)c1S(=O)(=O)NC(C)(C)C	3	5	-1	-9	1	·
Cc1cc(-c2ccccc2)c2c(=O)[nH][nH]c2n1	2	5	-1	-5	1	·
C=CCn1ccc(=NC=C(C#N)C#N)c2ccccc21	4	-10	130*	-9	24	-0.04
COc1cc(Cl)c(C)cc1NCC(=O)Nc1cccc(S(=O)(=O)N2CCCC2)c1	12	3	28*	-4	15	-0.1	Dye-only ctr=-27
OC(CCN1CCC2(CC1)OCCO2)C(F)(F)F (stereo not given)	12	·	19*	-7	8	-0.12
NC(=O)NC(CC(=O)NCCCc1ccccc1)c1ccccc1Cl (stereo not given)	6	4	0	-7	0	·
CCC(CNc1cc(OC)cc2cccnc12)NC1CCCCC1 (stereo not given)	7	1	17*	-16	15	0.03	Dye-only ctr=-27
CCCCOc1ccc(/C=C2/Sc3ccccc3C2=O)cc1	6	-17	13*	0	0	-0.12
COc1ccc2ccccc2c1C(O)c1nccn1C (stereo not given)	84*	38*	33*	-129	55	0.1
COC(=O)C1CCC(=O)N1C(c1ccc(OC)cc1)c1cc(OC)c(OC)c(OC)c1 (stereo not given)	-4	·	-5	2	-1	·
CC(C)Oc1cccc(C(=O)C2CCCN(C(=O)c3cncs3)C2)c1 (stereo not given)	0	0	1	-2	0	·
CCN(CC)S(=O)(=O)c1ccc(C(=O)OCCN2C(=O)c3cccc4c(N5CCOCC5)ccc(c34)C2=O)cc1	4	27*	27*	-4	31	0.07
CCCCCN1C(=O)/C(=C/c2c(N3CCc4ccccc4C3)nc3ccccn3c2=O)SC1=S	7	3	-5	-17	2	·
Cc1ccc(CNS(=O)(=O)c2ccc([N+](=O)[O-])cc2)cc1	5	-2	-2	-6	0	·
C/C(C/C(C)=C1/SC(=S)NC1=O)=C1\SC(=S)NC1=O	-5	·	49*	-6	32	2*
CCOc1cc(C2C(C#N)=C(N)OC(C)=C2C(C)=O)cc(Br)c1O (stereo not given)	19	17	26*	-24	47	-0.1
Nc1ccc2nc3c(=O)n(C4CCCCC4)c(=O)[nH]c3nc2c1	457*	72*	60*	i	39	-0.05	Dye-only ctr=-34
CC12CCC(C(NC(=S)NN)C1=O)C2(C)C (stereo not given)	3	·	-3	0	-1	·
SMILES	cardiac RTF act	LANA-H2A inh	Keap1-Nrf2 PPI	RTF Ca sens inh	C-LANA FP	Keap1 Kelch bind	others
COc1ccccc1NCc1nnc(SCC(=O)N/N=C/c2ccco2)n1-c1ccc(Cl)cc1Cl	9	-7	-2	-7	-1	·
Cc1ccc(C2=CC(c3cccs3)n3nnnc3N2)cc1 (stereo not given)	5	23*	35*	-1	33	-0.06	Dye-only ctr=-26
COc1cccc(CNC(=O)c2cc(C3CC3)nc3c2cnn3C(C)C)c1	0	-3	-3	-8	-1	·
COc1ccc(C2=CC(c3ccco3)n3ncnc3N2)cc1 (stereo not given)	83*	·	20*	-98	40	-0.16	Dye-only ctr=-28
O=C1c2ccccc2-c2onc3ccc(N4CCCC4)c1c23	396*	·	16*	i	12	0.22
Cc1ccc(C)c(OCCC(=O)Nc2ccc3c(c2)OCO3)c1	1	-2	-4	0	0	·
COCCCNc1nc(N)c([N+](=O)[O-])c(Nc2cc(OC)ccc2OC)n1	·	2	38*	·	16	-0.08
O=C(CN1C(=O)NC2(CCCC2)C1=O)Nc1ccc(C(F)(F)F)cc1	-7	2	12*	3	-2	-0.12
CC(C)(C)CCN1CCC(CN2CCNC(=O)C2=O)CC1	-3	·	-2	-5	2	·
CCc1ccc2nc(N(CCN(C)C)C(=O)c3ccc4ccccc4c3)sc2c1	-2	-4	-2	-3	2	·
O=C1/C(=C/c2ccccc2)CCCc2ccccc21	-2	-2	-1	2	1	·
O=Cc1ccc([B-](F)(F)F)s1	-7	·	3	-5	-3	·
O=C1CCn2c1c(O)c1ccccc1c2=O	11	·	19*	-9	31	-0.07	Dye-only ctr=-31
C/C(=N/Nc1ccccc1C(=O)O)c1cccs1	-1	4	74*	-5	·	-0.04	Dye-only ctr=-27
O=c1[nH][nH]c2cc([N+](=O)[O-])ccc12	-3	·	1	-1	-2	·
Clc1ccc(C2=CC(c3ccco3)n3ncnc3N2)cc1 (stereo not given)	217*	7	28*	-205	48	-0.02	Dye-only ctr=-34
O=C(O)c1cc(Br)ccc1NS(=O)(=O)c1cccc2nsnc12	8	-4	-4	3	1	·
CC1OC2(C)OC(=N)C1(C#N)C(C#N)(C#N)C2c1ccccc1 (stereo not given)	14	2	23*	-14	37	-0.03	Dye-only ctr=-29
CC1CC(=O)NN=C1c1ccc(N(C)C)c([N+](=O)[O-])c1 (stereo not given)	0	-2	-3	-2	0	·
